Laboratory results as given in PubChem BioAssay AID588676 (Johns Hopkins Ion Channel Center, 2011).
Screen size: about 310,000 compounds; about 3,900 (1.3%) were called active.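 The calls were made as follows: active = calcium-response B-score plate-corrected more than 3 library SD below zero, starting fluorescence within 5 deviations, no agonist response on first addition; inactive = the rest.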 For the sample, actives were picked, then their nearest neighbours and some compounds at random.

Target: Mas-related G-protein coupled receptor member X1 (Homo sapiens) (UniProt Q96LB2)
Sequence (Q96LB2 whole entry, looked up): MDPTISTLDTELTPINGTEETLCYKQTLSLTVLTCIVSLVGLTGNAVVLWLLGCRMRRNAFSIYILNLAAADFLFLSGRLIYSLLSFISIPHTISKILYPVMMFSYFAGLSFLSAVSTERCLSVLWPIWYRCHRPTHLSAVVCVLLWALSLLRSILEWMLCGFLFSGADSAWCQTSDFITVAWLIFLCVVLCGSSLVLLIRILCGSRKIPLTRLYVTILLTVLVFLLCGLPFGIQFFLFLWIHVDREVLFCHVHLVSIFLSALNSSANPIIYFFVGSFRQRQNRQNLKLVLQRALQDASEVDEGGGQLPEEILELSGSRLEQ
Test: blockade of BAM8-22-evoked MrgX1 calcium response – HEK293 cells, Fluo-4 calcium flux, primary screen (AID 588676);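 as to B-score: peak minus trough fluorescence over baseline after final BAM8-22 challenge near maximal dose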
Details: Fluo-4, BAM8-22 antagonism, at 10 µM; hits give low values

Compound | B-score
CN1CCCN(S(=O)(=O)c2ccc3c(c2)OCCO3)CC1 | inactive
CCOC1CCCCC1NS(=O)(=O)c1ccc(Cl)cc1 (stereo not drawn) | -6.36 (active)
O=C(NN1C(=O)C2CCCCC2C1=O)c1ccco1 (stereo not drawn) | inactive
COc1ccc(Cl)cc1NC(=O)CNc1ccccc1F | inactive
CCN1CCN(C2CCCCC2NS(=O)(=O)c2ccc(Cl)cc2)CC1 (stereo not drawn) | inactive
COc1ccc2cc(-c3[nH]ncc3CNCCn3nc(C)cc3C)ccc2c1 | inactive
C/C(=N/N1CCN(Cc2cccc3ccccc23)CC1)c1cccnc1 | inactive
CCOC(=O)Cc1csc(NC(=O)COc2ccc3c(C)cc(=O)oc3c2)n1 | inactive
Cc1nnc(SCc2cc(=O)[nH]c(N3CCN(Cc4ccccc4)CC3)n2)s1 | inactive
CCn1ccnc1CN(C)C(=O)c1cc(COc2ccc(Cl)cc2OC)on1 | inactive
CCc1ccccc1NC(=O)c1ccc2c(c1)CCN2S(C)(=O)=O | inactive
CC(=O)Nc1ccc(OC(=O)COc2ccc(Br)cc2)cc1 | -4.53 (active)
O=C(NCc1ccc2c(c1)OCO2)c1sccc1Br | inactive
COc1ccc(CC(=O)Nc2nc(-c3ccc(F)c(F)c3)cs2)cc1OC | -5.43 (active)
CCOc1ccc(C(C)=O)cc1COC(=O)CN1C(=O)NC2(CCCC2)C1=O | inactive
CCOC(=O)CC1C(=O)NCCN1c1nc2c(C)cccn2c(=O)c1/C=C1\SC(=S)N(C(C)CC)C1=O (stereo not drawn) | inactive
CC1(C)Cc2c(C#N)c(SCc3nc4ccccc4[nH]3)nc(N3CCOCC3)c2CO1 | inactive
CCOC(=O)c1c(NC(=O)C(C)Sc2c[nH]c3ccccc23)sc2c1CCC2 (stereo not drawn) | inactive
O=C(CCS(=O)(=O)c1cccc2nonc12)NCCc1ccccc1Cl | inactive
CCOC(=O)c1cn(CC(=O)Nc2ccc(C(C)C)cc2)nn1 | inactive
CC1CC(C)CN(C(=O)CCNC(=O)Cn2cnc3ccccc3c2=O)C1 (stereo not drawn) | inactive
Cc1cccc(N2CCN(C(=O)C3CCN(S(=O)(=O)c4cnc[nH]4)CC3)CC2)c1C | inactive
Cc1cc(Br)ccc1NC(=O)c1sc2ncn(CC(=O)N3CCN(c4ccccn4)CC3)c(=O)c2c1C | inactive
CCOC(=O)N1CCN(C(=O)c2cn(C)c3ccc(S(=O)(=O)N4CCCC4)cc3c2=O)CC1 | -6.83 (active)
O=[N+]([O-])c1ccc(F)cc1Oc1nc(-c2cccnc2)nc2ccccc12 | inactive

Compound | B-score
OC(COc1ccc2ccccc2c1)Cn1cncn1 (stereo not drawn) | inactive
Cc1ccc(S(=O)(=O)N2CCN(C)CC2)cc1C(=O)NC1CCCCC1 | inactive
CCCOc1ccc(Cc2c(Cl)nc(SC)nc2NC)cc1 | inactive
COc1ccc(S(=O)(=O)N2CCOCC2)c(C)c1C | -6.44 (active)
O=C(c1ccc(Cl)cc1)N1N=C(c2ccccn2)CC1(O)C(F)(F)F (stereo not drawn) | inactive
S=C(NCCc1ccccc1)NCC1CCCO1 (stereo not drawn) | inactive
Cc1c(NC(=O)CCC2CCCCC2)cc(C(=O)N2CCOCC2)cc1[N+](=O)[O-] | inactive
Cc1cccn2c(=O)c(/C=C3\SC(=S)N(CC(C)C)C3=O)c(NCCCOC(C)C)nc12 | -11.6 (active)
COc1ccccc1C(=O)NNC(=O)CCN1C(=O)/C(=C\c2ccccc2)SC1=S | inactive
COCC(=O)Nc1ccc(Br)cc1 | inactive
COc1ccc(C(=O)Nc2c(N)nc(SCC(=O)N3CCC(C)CC3)[nH]c2=O)cc1OC | -5.91 (active)
O=C(CSCc1ccc([N+](=O)[O-])cc1)NCCSCc1ccccc1 | inactive
O=C(NC(Nc1nc2ccc([N+](=O)[O-])cc2s1)(C(F)(F)F)C(F)(F)F)c1ccccc1 | -6.28 (active)
COc1cc(CN2CCNC(=O)C2CC(=O)NCCc2ncccc2C)cc(OC)c1 (stereo not drawn) | inactive
CCOC(=O)c1c(N=CN(C)C)c(C#N)c2n1CCCC2 | inactive
Cc1ccc(S(=O)(=O)n2nc(OC(=O)C(C)(C)C)cc2N)cc1 | -8.79 (active)
CC1(C)CC(=O)C(N=Nc2c(F)cccc2F)=C(O)C1 | inactive
CC1(C)C(C=C(Cl)Cl)C1C(=O)NC(O)C(=O)c1ccccc1 (stereo not drawn) | inactive
Cc1ccc(C(=O)N/C(=C\c2ccco2)C(=O)NC2CCS(=O)(=O)C2)cc1 (stereo not drawn) | inactive
Cc1nccn1CCCNC(=O)CC1C(=O)NCCN1Cc1ccc(Cl)c(F)c1 (stereo not drawn) | inactive
CCCOc1ccc(N2C(=O)CC(N(CCc3ccc(S(N)(=O)=O)cc3)C(C)=O)C2=O)cc1 (stereo not drawn) | inactive
COC(=O)[C@@H]1C[C@@]2(O)[C@@H](O)[C@@H](O)[C@@H](O)C[C@H]2N1Cc1ccc(C)s1 | inactive
CCc1ccc2[nH]c(=O)c(Cc3ccccc3)c(O)c2c1 | inactive
CN1CCC(=O)N([C@H](CO)Cc2ccccc2)CC1 | inactive
O=C(NC1CCCCC1)C1c2ccccc2C(=O)N1Cc1ccco1 (stereo not drawn) | -7.6 (active)

Compound | B-score
Cc1c(-c2ccccc2)cn2c1-c1ccc(C)n1CC2 | inactive
C=C(C)C1CC=C(C)/C(=N/NC(=O)CCCNc2cccc(C)c2)C1 (stereo not drawn) | inactive
COc1ccc(C)cc1NC(=O)CN(C)S(=O)(=O)c1ccc2c(c1)n(C)c(=O)c(=O)n2C | inactive
CC(C)=C1C2CCC1C1C(=O)N(NC(=O)c3ccco3)C(=O)C21 (stereo not drawn) | inactive
Cc1nn(-c2ccccc2)c2c1C(c1ccc(F)cc1)C(C#N)=C(N)O2 (stereo not drawn) | -13.4 (active)
Cc1nn(-c2ccccc2)c(C)c1NC(=O)COc1ccc(Cl)cc1Cl | -5.44 (active)
COc1cccc(-n2c(Cc3cc(=O)[nH]c(=O)[nH]3)nnc2SCC(=O)Nc2ccccc2)c1 | inactive
CC(Sc1cccc[n+]1[O-])C(=O)Nc1cccc(S(=O)(=O)N2CCOCC2)c1 (stereo not drawn) | inactive
CC(C)(C)NC(=O)NC(=O)COC(=O)C1(C)CC1(Cl)Cl (stereo not drawn) | inactive
NC(=O)c1cc(S(=O)(=O)N2CCCC2)ccc1OCc1ccc(F)cc1 | inactive
COc1cccc(-c2cc(C(=O)N/N=C/c3ccc(OC)c(COC(C)=O)c3)c3ccccc3n2)c1 | -7.49 (active)
Cc1ccc(S(=O)(=O)CCC(=O)OCC(=O)N(C)C2CCS(=O)(=O)C2)cc1 (stereo not drawn) | inactive
O=C(NCCCN1CCCC1=O)c1cccc(S(=O)(=O)NCc2ccccc2)c1 | inactive
O=C(Cn1ccc([N+](=O)[O-])n1)NCc1cccs1 | inactive
CC(C)Oc1ccc(C(CC(=O)N2CCOCC2)C(C)C)cc1 (stereo not drawn) | inactive
COc1ccc(C(=O)CSc2nccc(=O)[nH]2)cc1 | inactive
O=C(CN1CCN(c2ccccn2)CC1)NCc1cccs1 | inactive
Cc1cc(N2CCN(S(=O)(=O)c3ccc(C)c(C)c3)CC2)c2ccccc2n1 | inactive
COc1ccc([N+](=O)[O-])cc1N(CC(=O)Nc1ccccc1C(=O)N1CCOCC1)S(C)(=O)=O | inactive
CC1(C)Cc2cccc(OCC(=O)N3CCN(c4ccc([N+](=O)[O-])cc4)CC3)c2O1 | inactive
C=CCN1CC(C)/C(=N\O)CC1C (stereo not drawn) | inactive
CCN1CCN(c2cc3nc(C)n(Cc4ccccc4)c(=O)c3cc2NC(=O)c2ccccc2F)CC1 | inactive
O=c1c2c(nc3cc(-c4cccc(Cl)c4)[nH]n13)CCCC2 | inactive
CC(Oc1ccc(F)cc1)C(=O)Nc1ccccc1C(=O)NC1CC1 (stereo not drawn) | -5.83 (active)
COc1cc(CN(C)Cc2nc3cc(C(F)(F)F)ccc3c(=O)[nH]2)ccc1OC(F)F | inactive

Compound | B-score
O=C(O)c1ccc(Cn2c(=S)[nH]c3cc(Cl)ccc3c2=O)cc1 | inactive
COc1ccc([N+](=O)[O-])cc1NC(=O)CCc1ccccc1 | inactive
COc1cccc2sc(N(CCCN(C)C)C(=O)CCS(=O)(=O)c3ccccc3)nc12 | inactive
C=CCSc1nc(Cc2ccc(Cl)cc2)nc2ccccc12 | -5.91 (active)
Cc1nc(-c2ccc(F)cc2)c(CC(=O)N2CCN(S(=O)(=O)c3ccc(F)cc3)CC2)s1 | inactive
COc1ccc(CCNC(=O)CCc2cn(C)c3ccccc23)c(OC)c1 | inactive
CCOc1ccc(CN2CCN(Cc3ccc4cc(F)ccc4n3)CC2CCO)cc1 (stereo not drawn) | inactive
CCN1CC=C2C(C#N)=C(N)C(C#N)(C#N)[C@H](c3ccoc3)[C@H]2C1 | inactive
CN1C(CC(=O)Nc2ccc(Br)cc2)c2ccccc2CC1(C)C (stereo not drawn) | -5.82 (active)
C=CCn1c(SCC(=O)/C(C#N)=C(\C)N)nc2sc(C)c(C)c2c1=O | inactive
COc1cccc2cc(/C(C)=N/NC(=O)c3ccco3)oc12 | inactive
COc1cc(-c2c(-c3ccc4c(c3)OCO4)noc2C)ccc1F | inactive
COCCCNC(=O)C1CCN(c2ccc(N3CCOCC3)nn2)CC1 | -6.39 (active)
O=C(CSc1ncccn1)NC(=O)NCc1ccccc1 | -6.78 (active)
COC(=O)COc1ccc(S(=O)(=O)Nc2ccc(NC(C)=O)cc2)cc1 | inactive
CCOC(=O)c1ccc(NC(=O)c2nc[nH]c2C(=O)N[C@@H](CCCCNC(=O)OC(C)(C)C)C(=O)OC(C)(C)C)cc1 | inactive
C=CCOc1cccc(C2C(C(=O)c3ccc(C)o3)=C(O)C(=O)N2c2nnc(C)s2)c1 (stereo not drawn) | -4.61 (active)
COC(=O)C1=C(O)/C(=C/c2ccc(OCC(=O)Nc3ccccc3)cc2)N=C1C | inactive
O=C(NC1CC1)C1=C[C@H](c2coc3ccccc3c2=O)C[C@H](OCCCCO)O1 | inactive
CCOc1ccc(NC(=O)[C@H](C)NC(=O)C2CC(=O)N(c3ccc(OC)cc3)C2)cc1 (stereo partly drawn) | inactive
CCN1C(=O)[C@@H]2[C@@H](c3ccc(-c4ccc(OC)cc4)c(OC)c3)N3CCC[C@@]3(C(=O)OC)[C@@H]2C1=O | inactive
CC(C)(C)c1ccc(/C=C/C(=O)Nc2ncccn2)cc1 | inactive
O=S(=O)(CCc1nc2ccccc2o1)c1ccc(Cl)cc1 | inactive
